# System: human monocyte-derived macrophages (polarized)
# Assay: cell shape (eccentricity) Z-score vs DMSO control; higher = more elongated, M2-like morphology
# Details: 5 µM; 24 h; macrophage state: M2-polarized (IL-4 + IL-13), cytokines present during treatment
# Method: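 Primary-screen hits were rescreened on polarized hMDMs with the differentiating cytokines (IL-4 + IL-13 or IFNg + TNFa) kept in the medium during treatment with compound at 5 uM for 24 h. The eccentricity Z-score vs DMSO wells is averaged over experiments.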
row,SMILES,cell shape (Z-score)
1,CN[C@H]1CC[C@@H](c2ccc(Cl)c(Cl)c2)c2ccccc21,-4.29
2,CCCCc1ccc2[nH]c(NC(=O)OC)nc2c1,0.889
3,C[C@H]1CN([C@@H](C)CO)S(=O)(=O)c2ccc(C#Cc3ccncc3)cc2O[C@@H]1CN(C)C(=O)Nc1ccc2c(c1)OCO2,5.87
4,Cc1oc(=O)oc1CN1CCN(c2cc3c(cc2F)c(=O)c(C(=O)O)c2n3C(C)S2)CC1 (stereo not drawn),-6.14
5,CC(=O)N[C@@H](C(=O)O[C@H]1CCC(C)(C)[C@@H]2CCC3=C(COC3=O)[C@@]12C)C(C)C,-0.761
6,C[C@@H]1O[C@@H](O[C@@H]2[C@@H](O)[C@H](OC(=O)[C@]34CCC(C)(C)CC3C3=CCC5[C@@]6(C)CC[C@H](OC7OC(CO)C(OC8OCC(O)C(O)C8O)C(O)C7O)C(C)(C)C6CC[C@@]5(C)[C@]3(C)CC4O)O[C@H]2CO)[C@H](O)[C@H](O)[C@H]1O[C@H]1OC[C@](O)(CO)[C@H]1O (stereo partly drawn),-4.86
7,COc1ccc(S(=O)(=O)N(C(C)=O)c2ccccc2/C=C/c2cc[n+]([O-])cc2)cc1,-2.29
8,CC(C)CC1NC(=O)C(C)NC1=O (stereo not drawn),-2.08
9,C=C1C(=O)O[C@@H]2C3=C(C)CC[C@]34O[C@@H](C[C@@H]4C)[C@H]12,13
10,O=C(O)CN1C(=O)c2cccc3cccc(c23)C1=O,9.63
11,O=C(Nc1ccc([N+](=O)[O-])cc1Cl)c1cc(Cl)ccc1O,-8.05
12,O=C1c2ccccc2C(Cc2ccnc(F)c2)(Cc2ccnc(F)c2)c2ccccc21,1.79
13,CN(C)c1ccc(C(=C2C=CC(=[N+](C)C)C=C2)c2ccc(N(C)C)cc2)cc1,-9.83

# From the supplement of paper PMC7858590
